Experimental data: PubChem BioAssay
Where “and” joins values, the source holds several entries; their conditions need not be identical. Identical values can stand only once. Calls of active or inactive are those of the source.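 Rule for the calls, unless noted: active = inhibition at or above 50% relative to wild type and mutant plate controls; inactive = inhibition below 50%.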

Assays:
[1] = inhibitors of mutant huntingtin aggregation, primary screen, imaging, exon1htt(103Q)mCFP cells, high-content imaging (AID 483;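 active = visual image review flags a hit and inhibition of aggregation exceeds 20%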;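 note: compound exposure lasted 3 days before fixation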;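 for nuclei count: percent of the per-plate median nuclei count of sample wells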); settings: exon1htt(103Q)mCFP cell line, aggregate imaging, at 2 µM; inhibition of aggregation: stronger effect = higher value; nuclei count: measured here: cell count, toxicity
[2] = inhibitors of E-selectin induction by TNFa, primary screen, imaging, HUVEC, immunofluorescence, MLSMR starter and 10KST1 sets (AID 487;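 active = visually confirmed hit in the image check and inhibition above 20%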;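 for inhibition: signal is fraction of cell area covered by stained E-selectin grains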;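 for nuclei count: 100% = median nuclei count of all wells on the same plate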); settings: HUVEC TNFalpha-induced E-selectin immunofluorescence imaging, at 2 µM; inhibition: stronger effect = higher value; nuclei count: measured here: cell number, toxicity
[3] = DUSP6 inhibitors restoring Erk phosphorylation by chemical complementation, primary imaging in DUSP6-transfected HeLa (AID 609;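 active = compounds giving at least 50% inhibition in the cell-based MKP-3 phosphatase rescue imaging test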;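 for inhibition: phospho-Erk level distribution per well compared with pooled transfected vehicle control wells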); settings: HeLa MKP-3 transfected, phospho-Erk imaging KS statistic, at 10 µM, cells stimulated with TPA for 15 min
[4] = target: Dual specificity protein phosphatase 6 (Homo sapiens) (UniProt Q16828); assay: as above; settings: HeLa MKP-3 transfected, phospho-Erk imaging KS statistic; at 10 µM; stronger effect = higher value; cells stimulated with TPA for 15 min
Dual specificity protein phosphatase 6 (Homo sapiens), sequence (Q16828 whole entry, looked up): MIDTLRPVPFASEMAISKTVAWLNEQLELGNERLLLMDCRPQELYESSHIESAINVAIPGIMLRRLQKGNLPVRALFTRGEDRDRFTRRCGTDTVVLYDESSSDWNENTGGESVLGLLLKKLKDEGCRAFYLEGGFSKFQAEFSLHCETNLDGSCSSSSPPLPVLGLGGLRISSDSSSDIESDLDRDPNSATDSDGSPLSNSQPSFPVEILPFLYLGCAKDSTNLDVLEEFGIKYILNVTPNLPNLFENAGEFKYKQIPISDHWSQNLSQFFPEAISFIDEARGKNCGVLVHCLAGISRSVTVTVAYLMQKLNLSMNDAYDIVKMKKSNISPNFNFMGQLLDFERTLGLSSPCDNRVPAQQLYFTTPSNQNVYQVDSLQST

[5] = target: Voltage-gated potassium channel subunit beta-2 (Rattus norvegicus) (UniProt P62483); assay: KvBeta enzyme negative modulators, primary screen, biochemical, NADPH fluorescence (AID 622;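 active = fluorescence slope higher than the sample average by over 3 SD, cut at about -0.22 in these data, passing the limit was not always enough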;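 note: slope of raw intensity against log time taken from 70 to 1610 s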); settings: recombinant KvBeta, 4-cyanobenzaldehyde reduction, at 10 µM, stronger effect = higher value
Voltage-gated potassium channel subunit beta-2 (Rattus norvegicus), sequence (P62483 whole entry, looked up): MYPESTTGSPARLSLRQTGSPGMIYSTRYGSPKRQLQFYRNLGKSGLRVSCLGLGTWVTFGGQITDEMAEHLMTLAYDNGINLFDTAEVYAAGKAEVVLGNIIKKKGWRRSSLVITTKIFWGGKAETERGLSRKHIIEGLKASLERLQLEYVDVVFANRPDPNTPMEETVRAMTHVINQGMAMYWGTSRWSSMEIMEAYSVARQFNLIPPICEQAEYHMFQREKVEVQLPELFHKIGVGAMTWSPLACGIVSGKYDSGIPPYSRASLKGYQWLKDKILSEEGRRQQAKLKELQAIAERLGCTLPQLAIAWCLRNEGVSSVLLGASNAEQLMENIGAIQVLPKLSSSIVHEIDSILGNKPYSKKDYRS

[6] = target: Voltage-gated potassium channel subunit beta-2 (Rattus norvegicus) (UniProt P62483); assay: KvBeta positive modulators, primary screen, biochemical, NADPH fluorescence (AID 623;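 active = NADPH fluorescence slope more negative than the mean of all samples by about 3 SD, 99.7% confidence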;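 note: fluorescence intensity change per second fitted from 20 to 320 s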); settings: Recombinant KvBeta, NADPH fluorescence decrease slope, 10 min; at 10 µM; stronger effect = lower value
[7] = target: Alpha-2C adrenergic receptor (Homo sapiens) (UniProt P18825); assay: modulators of alpha2C/GIRK thallium flux, primary screen, cell-based, HEK293 alpha2C/GIRK1/2 (AID 624;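 active = fluorescence slope after compound addition differing from the mean of all screened samples at 99.7% confidence, in either direction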;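 note: slope of fluorescence ratio to pre-addition baseline per second over 15 to 24 s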); settings: thallium flux BTC fluorescence, at 10 µM, actives lie on both sides
Alpha-2C adrenergic receptor (Homo sapiens), sequence (P18825 whole entry, looked up): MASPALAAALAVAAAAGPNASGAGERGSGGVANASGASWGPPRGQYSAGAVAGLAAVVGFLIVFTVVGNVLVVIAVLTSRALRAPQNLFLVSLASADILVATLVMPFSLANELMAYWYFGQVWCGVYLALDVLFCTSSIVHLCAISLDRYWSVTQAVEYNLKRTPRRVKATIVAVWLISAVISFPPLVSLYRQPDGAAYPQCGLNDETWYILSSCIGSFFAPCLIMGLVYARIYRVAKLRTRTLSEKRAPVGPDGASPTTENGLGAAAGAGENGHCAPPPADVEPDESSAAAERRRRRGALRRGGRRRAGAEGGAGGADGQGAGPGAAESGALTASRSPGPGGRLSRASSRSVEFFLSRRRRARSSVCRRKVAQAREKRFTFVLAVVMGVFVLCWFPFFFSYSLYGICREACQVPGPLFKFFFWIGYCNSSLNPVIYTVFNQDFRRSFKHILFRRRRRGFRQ

[8] = inhibitors of larval lipid processing in zebrafish, primary screen, whole organism, PED6 fluorescence, gall bladder and intestine (AID 686;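 active = a full or partial loss of lipid-probe fluorescence in the fish gall bladder, intestine or both, judged by eye; inactive = no fluorescence loss, or compound toxic to the fish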;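 note: larvae 5 to 7 days old with five fish per well; signal comes from phospholipase A2 cleavage of quenched PED6 carried via bile; overnight exposure to compound and PED6 before scoring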); settings: Zebrafish larvae PED6 lipid processing, fluorescence scoring; screened at 20 µM (by protocol)
[9] = inhibitors of Chlamydomonas gravitaxis, primary screen, whole organism, Chlamydomonas reinhardtii, WT vs cilia-less mutant, absorbance, 96-well (AID 463189); settings: OD600 absorbance, 2 days, at 10 µM, stronger effect = higher value;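 note: 0% = wild type cc124 cells in DMSO and 100% = ciliumless bld1 mutant cells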
[10] = inhibitors of Sendai virus-induced IRF3 signaling, primary screen, TLR/RLR signaling modifier project, cell-based, Sendai virus stimulus, luciferase, 10K MLSCN set (AID 602276;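 active = inhibition at or above 50% at 10 µM; inactive = inhibition below 50%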;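 note: firefly luciferase from ISG56 promoter only with Renilla not read in this screen; 0% = Sendai virus plus DMSO and 100% = medium plus DMSO without virus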); settings: HEK293 RL24 IRF3 luciferase reporter, at 10 µM, stronger effect = higher value
[11] = inhibitors of poly I:C-induced TLR3 signaling, primary screen, cell-based, poly I:C stimulus, luciferase, 10K MLSCN set (AID 602277;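 active = inhibition of the reporter signal at or above 50%; inactive = inhibition below 50%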); settings: HEK293-TLR3 RL24 IRF3 luciferase reporter, at 10 µM, stronger effect = higher value
[12] = measured here: cell density z-score
[13] = measured here: nuclear c-Myc green intensity z-score
[14] = measured here: nuclear pErk red intensity z-score, stronger effect = higher value

With `C=C(CC)C(=O)c1ccc(OCC(=O)O)c(Cl)c1Cl` the inhibition of aggregation [1] was 19.4% (inactive), the nuclei count [1] was 108% and the inhibition [2] was -32.5% (inactive). For the same compound, the nuclei count [2] was 120%, the z-score [3, 12] was -0.0756 and the z-score [3, 13] was -0.0149. For the same compound, the z-score [3, 14] was 0.974, the inhibition [4] was 5.42% (inactive) and the fluorescence slope [5] was -0.476 (inactive). For the same compound, the NADPH fluorescence slope [6] was -8e-05 (inactive), the slope [7] was 0.00538 (inactive) and the outcome [8] was “inactive”. The inhibition [9] was -3.46% (inactive), the inhibition [10] was 17.1% (inactive) and the inhibition [11] was 39.1% (inactive).
With `Cc1cccc(CN2CCN(C(c3ccccc3)c3ccc(Cl)cc3)CC2)c1` (centres undefined) the inhibition of aggregation [1] was -13.4% (inactive), the nuclei count [1] was 103% and the inhibition [2] was -28.5% (inactive). The nuclei count [2] was 122%, the z-score [3, 12] was -0.832 and the z-score [3, 13] was -0.304. The z-score [3, 14] was -0.398, the inhibition [4] was 1.48% (inactive) and the fluorescence slope [5] was -0.508 (inactive). For the same compound, the NADPH fluorescence slope [6] was -3.3e-06 (inactive), the slope [7] was 0.00615 (inactive) and the outcome [8] was “inactive”. For the same compound, the inhibition [9] was -15.7% (inactive), the inhibition [10] was 6.06% (inactive) and the inhibition [11] was 30.8% (inactive).
For `CCc1oc2ccccc2c1C(=O)c1cc(Br)c(O)c(Br)c1`, the inhibition of aggregation [1] was -4.4% (inactive), the nuclei count [1] was 98% and the inhibition [2] was -113% (inactive). For the same compound, the nuclei count [2] was 132%, the z-score [3, 12] was 0.0952 and the z-score [3, 13] was 0.368. The z-score [3, 14] was 0.987, the inhibition [4] was 17.3% (inactive) and the fluorescence slope [5] was -0.429 (inactive). The NADPH fluorescence slope [6] was 3.1e-06 (inactive), the slope [7] was 0.00421 (inactive) and the outcome [8] was “inactive; toxic”. The inhibition [9] was 129% (active), the inhibition [10] was 18.5% (inactive) and the inhibition [11] was 30.1% (inactive).
With `Clc1ccc(Cn2c(CN3CCCC3)nc3ccccc32)cc1` the inhibition of aggregation [1] was 13.4% (inactive), the nuclei count [1] was 112% and the inhibition [2] was -57.5% (inactive). For the same compound, the nuclei count [2] was 133%, the z-score [3, 12] was 0.217 and the z-score [3, 13] was 0.404. The z-score [3, 14] was 0.417, the inhibition [4] was 1.48% (inactive) and the fluorescence slope [5] was -0.551 (inactive). The NADPH fluorescence slope [6] was -3.2e-05 (inactive), the slope [7] was 0.00478 (inactive) and the outcome [8] was “inactive; toxic”. The inhibition [9] was 2.55% (inactive) and 22.9% (inactive), the inhibition [10] was 16.5% (inactive) and the inhibition [11] was 28.2% (inactive).
For `CC(=O)OC[C@H]1O[C@@H](n2ncc(=O)[nH]c2=O)[C@H](OC(C)=O)[C@@H]1OC(C)=O`, the inhibition of aggregation [1] was 14.3% (inactive), the nuclei count [1] was 77.3% and the inhibition [2] was -22.1% (inactive). The nuclei count [2] was 116%, the z-score [3, 12] was 1.58 and the z-score [3, 13] was -1.02. For the same compound, the z-score [3, 14] was 0.322, the inhibition [4] was -0.828% (inactive) and the fluorescence slope [5] was -0.468 (inactive). The NADPH fluorescence slope [6] was -5.4e-05 (inactive), the slope [7] was 0.0044 (inactive) and the inhibition [9] was -10.6% (inactive). The inhibition [10] was 13.3% (inactive) and the inhibition [11] was -14.5% (inactive).
With `CCn1cc(C(=O)O)c(=O)c2cnc(N3CCNCC3)nc21` the inhibition of aggregation [1] was 1.6% (inactive), the nuclei count [1] was 108% and the inhibition [2] was -26.1% (inactive). It also gave a nuclei count [2] of 127%, a z-score [3, 12] of 0.597 and a z-score [3, 13] of 0.614. The z-score [3, 14] was 0.576, the inhibition [4] was 14.6% (inactive) and the fluorescence slope [5] was -0.512 (inactive). The NADPH fluorescence slope [6] was -1.1e-05 (inactive), the slope [7] was 0.00483 (inactive) and the outcome [8] was “inactive”. The inhibition [9] was -9.24% (inactive), the inhibition [10] was 4.06% (inactive) and the inhibition [11] was 33.1% (inactive).
With `OC(CCN1CCCCC1)(c1ccccc1)C1CCCCC1` (centres undefined) the inhibition of aggregation [1] was 11.9% (inactive), the nuclei count [1] was 107% and the inhibition [2] was -31.1% (inactive). The nuclei count [2] was 119%, the z-score [3, 12] was 0.0708 and the z-score [3, 13] was 1.69. The z-score [3, 14] was -1.17, the inhibition [4] was 21.2% (inactive) and the fluorescence slope [5] was -0.528 (inactive). The NADPH fluorescence slope [6] was -8.4e-05 (inactive), the slope [7] was 0.00465 (inactive) and the outcome [8] was “inactive”. The inhibition [9] was 1.25% (inactive) and 22.1% (inactive), the inhibition [10] was 0.614% (inactive) and the inhibition [11] was -5.26% (inactive).
For `Oc1c(Cl)cc(Cl)cc1Sc1cc(Cl)cc(Cl)c1O`, the inhibition of aggregation [1] was 13.7% (inactive), the nuclei count [1] was 90% and the inhibition [2] was -49.8% (inactive). The nuclei count [2] was 117%, the z-score [3, 12] was -0.357 and the z-score [3, 13] was -0.512. The z-score [3, 14] was 0.181, the inhibition [4] was 1.48% (inactive) and the fluorescence slope [5] was -0.478 (inactive). For the same compound, the NADPH fluorescence slope [6] was -6e-05 (inactive), the slope [7] was 0.00369 (inactive) and the outcome [8] was “inactive”. For the same compound, the inhibition [9] was 155% (active), the inhibition [10] was 10.6% (inactive) and the inhibition [11] was -53.7% (inactive).
With `Cc1cc(C(C)(C)C)c(O)c(C)c1CC1=NCCN1` the inhibition of aggregation [1] was 2.2% (inactive), the nuclei count [1] was 87.4% and the inhibition [2] was -50.7% (inactive). For the same compound, the nuclei count [2] was 134%, the z-score [3, 12] was 0.182 and the z-score [3, 13] was 0.896. The z-score [3, 14] was -0.366, the inhibition [4] was -2.29% (inactive) and the fluorescence slope [5] was -0.367 (inactive). The NADPH fluorescence slope [6] was -2.8e-05 (inactive), the slope [7] was 0.00482 (inactive) and the outcome [8] was “inactive”. The inhibition [9] was 6.18% (inactive) and -2.62% (inactive), the inhibition [10] was 16.9% (inactive) and the inhibition [11] was 24.3% (inactive).
